An excerpt weighted towards active compounds, which were near 15% of everything screened.
Pf growth 96h = Primary qHTS for delayed death inhibitors of the malarial parasite plastid, 96 hour incubation; Potency, µM (titrated, usually from 28.7 µM), most hits filed as inhibitors; 320,000 compounds, 6.9% hits; P. falciparum luciferase reporter growth, 96 h
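Cell-based qHTS: luciferase-tagged P. falciparum in erythrocytes (2% hematocrit, 0.05% parasitemia final) incubated with compounds for 96 hours, 37 C, 5% CO2; luciferase detection reagent then added and luminescence measured.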
HCMV antiviral = qHTS Assay for inhibitors of the human cytomegalovirus (HCMV). HFF cells, HCMV-luciferase reporter, 72 h; stronger effect = lower value. activity change, negative = inhibition, % at 57.5 µM. 410,000 compounds, 4.5% hits. AID 1259415, 2018; in the data active means activity change below about -60%; inconclusive means no clear call, values can overlap the other calls; inactive means above about -39%
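HFF cells seeded 16 h at 37C, treated with compounds, infected with luciferase-reporter HCMV at MOI 1 PFU/cell; luciferase read at 72 h post infection, normalized to buffer-only and Salinomycin controls.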
Pf growth 48h = Primary qHTS for delayed death inhibitors of the malarial parasite plastid, 48 hour incubation; 310,000 compounds, 5.9% hits; P. falciparum luciferase growth in erythrocytes, 48 h; Potency, µM (titrated, usually from 28.7 µM), hits mostly inhibitors; AID 504832, 2011
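Here the parasites carry a stable luciferase gene and grow inside erythrocytes in Albumax-based RPMI medium with compound for one erythrocytic cycle. Activity is scored as loss of luminescent signal.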
SARS PLP yeast = qHTS of Yeast-based Assay for SARS-CoV PLP | S. cerevisiae expressing SARS-CoV PLpro, growth rescue | Potency, µM (doses to about 32.9 µM), hits mostly activators | 330,000 compounds, 0.19% hits | AID 485353, 2010; calls by dose curve; further: nearly all actives have a fitted effect of over 55% in size
HCV inhibitor = qHTS Assay for Inhibitors of Hepatitis C Virus (HCV); Huh7.5.1 HCVcc-Cre infection, luciferase reporter, 44 h; Potency, µM (highest dose often 41.8 µM), most hits filed as inhibitors; 340,000 compounds, 3.4% hits; AID 651820, 2012
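Cells seeded at 1,000/well and cultured 4 h, then compounds added followed by HCVcc-Cre virus (~0.5 moi). After 44 h further culture, luciferase substrate was added, plates held 15 min at room temperature, and luminescence read for 15 sec.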
Sm TGR inh = qHTS Assay for the Inhibitors of Schistosoma Mansoni Peroxiredoxins; Potency, µM (series often up to 114 µM), actives largely listed as inhibitors; Schistosoma mansoni thioredoxin glutathione reductase (TGR), Q962Y6; AID 485364, 2010; purified TGR, DTNB reduction, TNB absorbance 405 nm; 360,000 compounds, 3% hits; further: nearly all actives have a fitted effect of over 60% in size
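TGR 20 nM + NADPH 100 uM (dispensed conc.), cpd preinc 15 min RT; start with NADPH (500 uM addition) then DTNB (15 mM addition). Kinetic TNB absorbance, 405 nm filter. Four-parameter Hill fit across titration.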
Hits are given with their value; [ ] = dose if it differs, or a comment. Unless noted, the call rests on the fitted dose curve; in most records, active means well fitted curve in the direction sought with a large enough effect; inconclusive means small, poorly fitted or top-dose-only effect, or another doubt; inactive means no such curve, though single readings can be large; an effect the other way counts as inactive or inconclusive.

CC(=O)c1ccc(NS(=O)(=O)c2cc3[nH]c(=O)c(=O)[nH]c3cc2C)cc1 was read as HCMV antiviral inactive and Sm TGR inh inactive.
For CSc1cc(C)c(OCC(=O)Nc2ccc(NC(C)=O)cc2)c(C)c1 the results were Pf growth 96h inactive, HCMV antiviral inactive, Pf growth 48h inactive, SARS PLP yeast inactive, HCV inhibitor inactive and Sm TGR inh inactive.
For CCCC(=O)NC1CCc2cc(OC)c(OC)c(OC)c2-c2ccc(OC)c(=O)cc21 (stereo unspecified) the results were HCMV antiviral -91.3 and HCV inhibitor inconclusive.
`CC#CC[N+](C)(C)CCCCCCCC` gave Pf growth 96h inconclusive, HCMV antiviral inactive, Pf growth 48h inconclusive, SARS PLP yeast inactive, HCV inhibitor inactive and Sm TGR inh inactive.
`COc1ccc2c(c1)C(NC(C)=O)CCc1cc(OC)c(OC)c(OC)c1-2` (stereo unspecified) gave HCMV antiviral -67.1 and HCV inhibitor inactive.
For COc1ccc(C(=O)NC2CC2)cc1OC1CCN(Cc2ccc(F)cc2Cl)CC1 the results were HCMV antiviral inactive and HCV inhibitor inconclusive.
`CCc1ccc(CNC(=O)c2cnc3sc(N(CC)CC)nn3c2=O)cc1` gave HCMV antiviral inconclusive and Sm TGR inh inactive.
For CC(=O)Oc1c(I)cc(I)cc1C(=O)Nc1ccc(Cl)cc1 the results were Pf growth 96h inconclusive, HCMV antiviral -99.0, Pf growth 48h inactive, SARS PLP yeast inactive, HCV inhibitor inconclusive and Sm TGR inh inactive.
COc1ccc(CNC(=O)c2ccc(NC(=O)N3CCSc4ncccc43)cc2)c(OC)c1 was read as HCMV antiviral inactive and Sm TGR inh inactive.
Screening Cc1ccc(S(=O)(=O)CCC(=O)Nc2sccc2C#N)cc1 returned Pf growth 96h inconclusive, HCMV antiviral inactive, Pf growth 48h inactive, SARS PLP yeast inactive, HCV inhibitor inactive and Sm TGR inh 45µM.
Cc1cccc(-n2ncc3c2CCCC3NC(=O)CCCN2CCCCC2=O)c1C (stereo unspecified) was read as Pf growth 96h inconclusive, Pf growth 48h inactive, SARS PLP yeast inactive, HCV inhibitor inconclusive and Sm TGR inh inactive.
Cc1cccc(COCC(Cc2ccccc2)N2CCN(C(=O)c3cccc(C)c3)CCC2=O)c1 (stereo unspecified) was read as Pf growth 96h inconclusive, HCMV antiviral inactive, Pf growth 48h 13.1µM, SARS PLP yeast inactive, HCV inhibitor inactive[8.37 µM] and Sm TGR inh inactive.
Cc1ccc(O)c(C(CC(=O)NCC2(c3ccccc3)CCCC2)c2ccccc2)c1 (stereo unspecified) was read as HCMV antiviral -98.5 and Sm TGR inh inactive.
For CCOC(=O)C1(S(=O)(=O)c2ccccc2)CCN(Cc2ccc(Cl)cc2)CC1 the results were Pf growth 96h 7.4µM, HCMV antiviral inactive, Pf growth 48h inconclusive, SARS PLP yeast inactive, HCV inhibitor inactive and Sm TGR inh inactive.
Screening COc1ccc(C2C(C(C)=O)=C(C)N=c3s/c(=C\c4cc(C)n(C)c4C)c(=O)n32)c(OC)c1 (stereo unspecified) returned Pf growth 96h 8.3µM, HCMV antiviral inactive, Pf growth 48h 9.3µM, SARS PLP yeast inactive, HCV inhibitor inactive and Sm TGR inh inactive.
CCC(C)(C)C1CCc2c(sc(NC(=O)c3ccoc3C)c2C(N)=O)C1 (stereo unspecified) was read as HCMV antiviral inactive, Pf growth 48h inactive, SARS PLP yeast inactive, HCV inhibitor inactive and Sm TGR inh inactive.
Screening O=C(Nc1ccccc1C(=O)N1CCCC1)c1ccc(Cl)cc1Cl returned Pf growth 96h 12µM, HCMV antiviral inconclusive, Pf growth 48h inactive, SARS PLP yeast inactive, HCV inhibitor inactive and Sm TGR inh inactive.
Screening COc1ccc(N2CCN(S(=O)(=O)CCNC(=O)/C=C/c3ccccc3)CC2)cc1 returned Pf growth 96h inactive, HCMV antiviral inactive, Pf growth 48h inactive, SARS PLP yeast inactive, HCV inhibitor inactive and Sm TGR inh inactive.

Assay outcomes deposited in PubChem BioAssay by National Center for Advancing Translational Sciences (NCATS).
